Source: PubChem BioAssay (NCI)
This is part of a sample that, as a whole, favours compounds with a hit. Of some 83,000 tested, about 20% had one in any assay.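 Assay: single dose, 48 h. Readout: percent growth (0 = no net growth; negative = cell death). Active: <10.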 A number with no mark means an inactive call. The source made the active and inactive calls.

Tests used:
Assay in all cases: NCI-60 one-dose screen, 48 h (100 = growth as untreated, 0 = no growth, -100 = all killed)
Conditions in all cases: 10 µM unless noted
[1] = tested on: NCI-H23 lung
[2] = tested on: NCI-H226 lung
[3] = tested on: NCI-H322M lung
[4] = tested on: HOP-62 NSCLC
[5] = tested on: NCI-H460 lung
[6] = tested on: HOP-92 NSCLC
[7] = tested on: NCI-H522 lung
[8] = tested on: A549/ATCC NSCLC
[9] = tested on: 786-0 renal
[10] = tested on: COLO 205 colon
[11] = tested on: DU-145 prostate
[12] = tested on: K-562 leukemia
[13] = tested on: MALME-3M melanoma
[14] = tested on: MDA-MB-231 breast
[15] = tested on: RXF 393 renal
[16] = tested on: SF-268 CNS
[17] = tested on: SF-295 CNS
[18] = tested on: SF-539 CNS
[19] = tested on: UACC-257 melanoma
[20] = tested on: M14 melanoma

O=C(Nc1ccc(-n2ccc3c(NC(=O)c4ccccc4)ncnc32)cc1)Nc1cccc(Cl)c1Cl
growth [1]: -13.7% (active)
growth [2]: -37.6% (active)
growth [3]: 43.9%
growth [4]: -32% (active)
growth [5]: -48.4% (active)
growth [6]: -21.1% (active)
growth [7]: -31.6% (active)
growth [8]: -69.6% (active)
growth [9]: 6.42% (active)
growth [10]: 15.9%
growth [11]: 1.29% (active)
growth [12]: 12.5%
growth [13]: 2.21% (active)
growth [14]: -9.33% (active)
growth [15]: -76.1% (active)
growth [16]: -26.8% (active)
growth [17]: -47.9% (active)
growth [18]: -10.4% (active)
growth [19]: 12.2%
growth [20]: -6.74% (active)

O=C(Nc1ccc(-n2ccc3c(NC(=O)c4ccccc4)nccc32)cc1)Nc1cccc(C(F)(F)F)c1
growth [1]: 38.7%
growth [2]: 44.7%
growth [3]: 63.2%
growth [4]: 84.5%
growth [5]: 34.3%
growth [6]: 32.3%
growth [7]: 45.8%
growth [8]: 7.66% (active)
growth [9]: 88.1%
growth [10]: 64.7%
growth [11]: 31.8%
growth [12]: 21.2%
growth [13]: 73.4%
growth [14]: 63.7%
growth [15]: 10.3%
growth [16]: 51.8%
growth [17]: 37.1%
growth [18]: 44.8%
growth [19]: 68.8%
growth [20]: 43.7%

NC(=NCCCOc1ccc(F)cc1)Nc1ccc(Cl)c(Cl)c1
growth [1]: 67.9%
growth [2]: 76.2%
growth [3]: 69.3%
growth [4]: 78.7%
growth [5]: 74.3%
growth [6]: 16.5%
growth [7]: 67.6%
growth [8]: 82.5%
growth [9]: 67.6%
growth [10]: -57.7% (active)
growth [11]: 80.2%
growth [12]: 12.6%
growth [13]: 98.1%
growth [14]: 44%
growth [15]: 68.6%
growth [16]: 54.9%
growth [17]: 76.6%
growth [18]: 79.1%
growth [19]: 77.2%
growth [20]: 63.6%

CCOC(=O)c1cnc2c(OC)ccc(OC)c2c1Cl
growth [1]: 110%
growth [2]: 113%
growth [3]: 120%
growth [4]: 101%
growth [5]: 108%
growth [6]: 98.5%
growth [7]: 120%
growth [8]: 97.3%
growth [9]: 117%
growth [10]: 117%
growth [11]: 118%
growth [12]: 116%
growth [13]: 98.3%
growth [14]: 128%
growth [15]: 115%
growth [16]: 98.9%
growth [17]: 110%
growth [18]: 104%
growth [19]: 101%
growth [20]: 106%

COc1cccc(/C=N/C(=S)NC2(C)C3CCC(C3)C2(C)C)c1O (stereo not given)
growth [1]: 94.7%
growth [2]: 93.1%
growth [3]: 73.1%
growth [4]: 92%
growth [5]: 60.2%
growth [6]: 93.3%
growth [7]: 69.7%
growth [8]: 74.7%
growth [9]: 88%
growth [10]: 89.6%
growth [11]: 105%
growth [12]: 79.4%
growth [13]: 89.8%
growth [14]: 96.2%
growth [15]: 99%
growth [16]: 94.7%
growth [17]: 86.1%
growth [18]: 95.3%
growth [19]: 87%
growth [20]: 64.8%

CN(C)c1ccc(/C=N/N=C(N)N)cc1
growth [1]: 81.2%
growth [2]: 82.2%
growth [3]: 99.4%
growth [4]: 75.3%
growth [5]: 83.2%
growth [6]: 73.6%
growth [7]: 66.7%
growth [8]: 70.7%
growth [9]: 103%
growth [10]: 54.7%
growth [11]: 92.6%
growth [12]: 40%
growth [13]: 77%
growth [14]: 75.8%
growth [15]: 75.1%
growth [16]: 87%
growth [17]: 61.4%
growth [18]: 90.9%
growth [19]: 72.4%
growth [20]: 51.2%

COc1ccc(NC(=O)Nc2ccc(-c3ccc(OC)c(OC)c3)nc2C)cc1
growth [1]: 67.4%
growth [2]: 58%
growth [3]: 87%
growth [4]: 56.5%
growth [5]: 17.6%
growth [6]: 73.4%
growth [7]: 49.9%
growth [8]: 57%
growth [9]: 11.1%
growth [10]: 91.9%
growth [11]: 72.2%
growth [12]: 73.2%
growth [13]: 44.1%
growth [14]: 40.5%
growth [15]: 58.2%
growth [16]: 59.2%
growth [17]: 102%
growth [18]: 70.6%
growth [19]: 55.5%
growth [20]: 72.1%

COC(=O)c1oc2c(C(=O)/C=C/c3ccc(OC)cc3)c(OCCN3CCOCC3)ccc2c1C
growth [1]: 18.7%
growth [2]: -5.76% (active)
growth [3]: 0.995% (active)
growth [4]: -6.52% (active)
growth [5]: -20.9% (active)
growth [6]: -44.8% (active)
growth [7]: -20% (active)
growth [8]: 2.83% (active)
growth [9]: -6.7% (active)
growth [10]: -20.9% (active)
growth [11]: 1.8% (active)
growth [12]: -37.3% (active)
growth [13]: -14.1% (active)
growth [14]: 3.21% (active)
growth [15]: -64.4% (active)
growth [16]: 11.5%
growth [17]: 18.3%
growth [18]: -34% (active)
growth [19]: 55.5%
growth [20]: 11.5%

O=C(CSc1nnc(-c2cc3c([nH]c4ccccc43)c(-c3cccc(O)c3)n2)n1-c1ccccc1)c1ccccc1
growth [1]: 80.2%
growth [2]: 93.4%
growth [3]: 89.7%
growth [4]: 59.3%
growth [5]: 65.3%
growth [6]: 67.6%
growth [7]: 23%
growth [8]: 69.9%
growth [9]: 18.8%
growth [10]: 105%
growth [11]: 47.8%
growth [12]: 21.8%
growth [13]: 55.4%
growth [14]: 78%
growth [15]: -11.4% (active)
growth [16]: 63.1%
growth [17]: 16.8%
growth [18]: 33.1%
growth [19]: 93.3%
growth [20]: 30%

Nc1nccc2c1ccn2-c1ccc(NC(=O)c2ccc(N3CCOCC3)c(C(F)(F)F)c2)cc1
growth [1]: 33%
growth [2]: 63.1%
growth [3]: 38.9%
growth [4]: -43% (active)
growth [5]: 1.76% (active)
growth [6]: -25% (active)
growth [7]: 23.1%
growth [8]: 11.9%
growth [9]: -45.5% (active)
growth [10]: -54.7% (active)
growth [11]: 48.3%
growth [12]: 1.22% (active)
growth [13]: -18.1% (active)
growth [14]: -3.15% (active)
growth [15]: -77.4% (active)
growth [16]: 18.2%
growth [17]: -59.6% (active)
growth [18]: 7.48% (active)
growth [19]: 32.7%
growth [20]: -61.8% (active)

Nc1nc(Cl)cc(NCCCCNc2cc(Cl)nc(N)n2)n1
growth [1]: 102%
growth [2]: 109%
growth [3]: 87.1%
growth [4]: 107%
growth [5]: 121%
growth [6]: 74.3%
growth [7]: 83.8%
growth [8]: 108%
growth [9]: 108%
growth [10]: 105%
growth [11]: 104%
growth [12]: 101%
growth [13]: 145%
growth [14]: 114%
growth [15]: 123%
growth [16]: 112%
growth [17]: 121%
growth [18]: 96.5%
growth [19]: 105%
growth [20]: 117%

C=C(C)[C@@H]1C/C=C(\COC(=O)[C@H](OC(C)=O)C(NC(=O)c2ccccc2)c2ccccc2)CC[C@H]2O[C@]2(C)CC/C=C(\C)CC1 (stereo not given in full)
growth [1]: 73.7% [5 µM]
growth [2]: 81% [5 µM]
growth [3]: 71.6% [5 µM]
growth [4]: 75.3% [5 µM]
growth [5]: 64.2% [5 µM]
growth [6]: 13.3% [5 µM]
growth [7]: 57.3% [5 µM]
growth [8]: 73.1% [5 µM]
growth [9]: 65.7% [5 µM]
growth [10]: 92% [5 µM]
growth [11]: 86.6% [5 µM]
growth [12]: 14.7% [5 µM]
growth [13]: 86.3% [5 µM]
growth [14]: 65.2% [5 µM]
growth [15]: 107% [5 µM]
growth [16]: 78.9% [5 µM]
growth [17]: 73.7% [5 µM]
growth [18]: 81.1% [5 µM]
growth [19]: 97.5% [5 µM]
growth [20]: 34.3% [5 µM]

COc1cc2c(cc1OC)-c1c(oc3c4c(ccc3c1=O)OC(C)(C)C=C4)CO2
growth [1]: 45.6%
growth [2]: 89.3%
growth [3]: 86.2%
growth [4]: 59.6%
growth [5]: 77.1%
growth [6]: 90.2%
growth [7]: 56.7%
growth [8]: 71.3%
growth [9]: 76.6%
growth [10]: 113%
growth [11]: 90.9%
growth [12]: 39.9%
growth [13]: 93.2%
growth [14]: 81.5%
growth [15]: 96.9%
growth [16]: 79.4%
growth [17]: 51.7%
growth [18]: 83.5%
growth [19]: 54.8%
growth [20]: 83.1%

Cc1ccc(/C=C2/C(=O)Nc3cc(Cl)c(-c4csc(N)n4)cc32)cc1
growth [1]: 75%
growth [2]: 80.8%
growth [3]: 81.4%
growth [4]: 71.7%
growth [5]: 81.1%
growth [6]: 79.4%
growth [7]: 33.7%
growth [8]: 74.1%
growth [9]: 87.8%
growth [10]: 82.1%
growth [11]: 87.5%
growth [12]: 9.97% (active)
growth [13]: 80.4%
growth [14]: 46.8%
growth [15]: 76.4%
growth [16]: 71.8%
growth [17]: 70.8%
growth [18]: 81.6%
growth [19]: 94.7%
growth [20]: 52.9%

O=C(O)c1ccc(-n2cc(/C=N/Nc3ccc(F)cc3)c(-c3cccc(C(F)(F)F)c3)n2)cc1
growth [1]: 81%
growth [2]: 92.5%
growth [3]: 76.5%
growth [4]: 96.1%
growth [5]: 81.6%
growth [6]: 95.9%
growth [7]: 36.3%
growth [8]: 65.7%
growth [9]: 79.9%
growth [10]: 105%
growth [11]: 81.6%
growth [12]: 11.1%
growth [13]: 88.2%
growth [14]: 87.8%
growth [15]: 101%
growth [16]: 67%
growth [17]: 54%
growth [18]: 75.6%
growth [19]: 91.2%
growth [20]: 51.3%
